# FLuc counter – qHTS profiling assay for firefly luciferase inhibitor/activator using purifed enzyme and Km concentrations of substrates (counterscreen for miR-21 project). Luciferin 4-monooxygenase (Photinus pyralis), P08659. purified FLuc, Km substrates, luminescence inhibition. Potency, µM (doses to about 57.5 µM), actives largely listed as inhibitors. hit rate 6.9% among 360,000. AID 588342, 2011; further: nearly all actives have a fitted effect of over 55% in size
# Target sequence (P08659 whole entry, looked up): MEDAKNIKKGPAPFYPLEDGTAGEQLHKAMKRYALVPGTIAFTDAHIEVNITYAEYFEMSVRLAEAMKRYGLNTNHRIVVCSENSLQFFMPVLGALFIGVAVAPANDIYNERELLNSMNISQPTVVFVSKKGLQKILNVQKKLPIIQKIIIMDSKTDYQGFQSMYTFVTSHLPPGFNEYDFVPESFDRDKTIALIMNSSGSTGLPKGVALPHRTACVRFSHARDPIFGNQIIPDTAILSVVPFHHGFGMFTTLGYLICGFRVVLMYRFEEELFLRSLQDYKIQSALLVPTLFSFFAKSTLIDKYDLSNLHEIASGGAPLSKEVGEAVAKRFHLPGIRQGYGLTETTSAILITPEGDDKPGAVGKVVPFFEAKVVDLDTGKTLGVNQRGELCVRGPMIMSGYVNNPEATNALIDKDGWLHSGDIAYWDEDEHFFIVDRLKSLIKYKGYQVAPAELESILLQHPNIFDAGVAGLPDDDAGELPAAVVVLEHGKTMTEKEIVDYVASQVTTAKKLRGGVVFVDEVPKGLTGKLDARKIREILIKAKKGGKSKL
#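 Purified P. pyralis luciferase (10nM final) with 10uM D-luciferin and 10uM ATP (Km levels) in 50mM Tris acetate pH 7.5, 10mM Mg acetate, 0.01% Tween-20, 0.05% BSA; qHTS 6-point titration, ~60 µM downward; luminescence read.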
# Rab9 prom act – qHTS Assay for Rab9 Promoter Activators; Huh7 Rab9 promoter-luciferase reporter, luminescence, 24 h; Potency, µM (series often up to 9.22 µM), hits mostly activators; hit rate 2.8% among 320,000; AID 485297, 2010; further: nearly all actives have a fitted effect of over 60% in size
#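 Rab9 promoter-driven luciferase in stably transfected Huh7 cells; 1500 cells/well rested 2 h, exposed to compound in DMSO for 24 h at 37 °C, 5% CO2. Luminescence read 10 min after adding luciferase reagent at ambient temperature.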
# NPC1 promoter act – qHTS Assay for NPC1 Promoter Activators. Huh7 NPC1 promoter luciferase reporter, 24 h. Potency, µM (doses to about 9.22 µM), usual class: activators. hit rate 2.4% among 320,000; further: nearly all actives have a fitted effect of over 60% in size
#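 Cells: Huh7 expressing luciferase under the NPC1 promoter, 1500/well. Seeded 2 h, compound added, incubated 24 h at 37 °C. Luciferase reagent, 10 min ambient, then luminescence.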
# SMN2 splice enh – qHTS Assay for Enhancers of SMN2 Splice Variant Expression; HEK293 SMN2-luciferase splicing reporter, luminescence, 30-36 h; Potency, µM (highest dose often 46.1 µM), usual class: activators; hit rate 2.8% among 210,000; AID 1458, 2008; further: nearly all actives have a fitted effect of over 55% in size
#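 HEK293 cells carry an SMN2 minigene-luciferase reporter in which exon 7 inclusion puts luciferase in frame. Cells were seeded at 2000 cells/well, attached for 10-12 hours, then exposed to compounds for 30-36 hours at 37C before ONE-Glo luminescence.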
# ELG1 genotox – qHTS screen for small molecules that induce genotoxicity in human embryonic kidney (HEK293T) cells expressing luciferase-tagged ELG1; HEK293T ELG1-luciferase reporter, luminescence, 16 h; hit rate 1.3% among 330,000; AID 504466, 2011; Potency, µM (series often up to 46 µM), actives largely listed as activators; further: nearly all actives have a fitted effect of over 60% in size
#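 Luminescence read-out: rising ELG1-luciferase signal, reflecting elevated ELG1 protein under genetic stress, flags genotoxic compounds. Cells were treated for 16 hr at 37 °C before ONE-Glo detection.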
# Luc counter – Counterscreen for Luciferase (Kinase-Glo TM) Inhibition; Kinase-Glo luciferase, ATP luminescence, 8 min; Potency, µM (doses to about 38.3 µM), hits mostly inhibitors; hit rate 0.28% among 200,000; AID 1379, 2008; further: nearly all actives have a fitted effect of over 60% in size
#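 Light output from Kinase-Glo luciferase with luciferin and 10 uM ATP in 50 mM imidazole pH 7.2, KCl, MgCl2, Tween 20, BSA; compound pin-delivered, 8-min ambient incubation, then luminescence read.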
# A number is an active result; . = inactive; ? = inconclusive; / = not tested or not shown; [ ] = dose if it differs, or a comment. Sampled rows, rich in hits. Any-hit rate of the full collection: about 7.3%. The call rests on the fitted dose curve; in most records, active means well fitted curve in the direction sought with a large enough effect; inconclusive means small, poorly fitted or top-dose-only effect, or another doubt; inactive means no such curve, though single readings can be large; an effect the other way counts as inactive or inconclusive.
SMILES,FLuc counter,Rab9 prom act,NPC1 promoter act,SMN2 splice enh,ELG1 genotox,Luc counter
O=C(/C=C/c1ccc(Br)o1)Nc1nccs1,?,2.8µM,3.2µM,13µM,?,.
Nc1nnc(N2CCCCCC2)s1,.,.,.,.,.,.
CCCCn1c(/N=C/c2ccc(N(C)C)cc2)nc2ccccc21,1.9µM,.,.,.,.,.
Cc1ccc(NS(=O)(=O)c2ccc(N/N=C/c3ccncc3)c([N+](=O)[O-])c2)c(C)c1,.,.,.,/,.,.
CCc1ccc(OC(=O)/C=C/c2ccco2)cc1,0.849µM,.,.,/,.,/
Cc1c(NC(=O)CSc2ccc(Cl)cc2)cccc1-c1nc2ncccc2o1,.,.,.,.,.,.
CCOC(=O)c1ccccc1N/C=C/C(=O)c1cccs1,?,?,.,/,.,/
CCc1nnc(NC(=O)c2ccc3ncsc3c2)s1,24µM,?,?,/,?,/
O=C(COC(=O)Cn1cnc2ccccc21)Nc1ccc2c(c1)C(=O)c1ccccc1C2=O,?,?,?,.,12µM,.
O=[N+]([O-])c1cccc(NN=Nc2ccccc2)c1,11µM,?,?,/,?,/
O=C(COc1ccc(Cl)cc1)Nc1sc2c(c1C(=O)Nc1cccc(Cl)c1)CCCC2,?,/,/,.,/,/
CN(CC(=O)Nc1ccc(N2CCOCC2)cc1)C(=O)c1cc(S(=O)(=O)N(C)C)ccc1Cl,15µM,.,.,/,.,/
Oc1ccc(NCc2ccccc2OCc2ccccc2F)cc1,?,.,.,.,.,.
O=C(/C=C/c1ccc(F)cc1)c1ccc(N2CCOCC2)cc1,1.2µM,.,.,/,.,/
CCc1ccc2[nH]c(=O)c(CN(Cc3ccc(OC)cc3)Cc3nnnn3CCOC)cc2c1,.,.,.,.,.,.
CCN(CC)c1ccc(/C=C(\C#N)c2ccccn2)cc1,1.07µM,0.126µM,0.447µM,1.41µM,?,.
COc1cc(O)c2c(=O)c(-c3ccc(O[C@@H]4O[C@H](CO)[C@@H](O)[C@H](O)[C@H]4O)cc3)coc2c1,17µM,4µM,1.6µM,/,?,/
CCc1ccc(NC(=O)CSCc2ccc(C(=O)O)cc2)cc1,?,.,.,/,.,.
CC(OC(=O)c1cccs1)C(=O)NCCc1ccccc1 (stereo unspecified),.,.,.,/,.,/
Cc1ccc(C(=O)OCC(=O)N2CCCc3ccccc32)cc1C,.,.,.,/,.,/
c1ccc(SCc2nc(-c3ccncc3)no2)cc1,17µM,?,4µM,11µM,15µM,.
CCn1cc(Br)c(C(=O)Nc2ccc(OC)cc2)n1,15µM,.,?,14µM,?,.
CC(=O)N1N=C(c2ccc(C)o2)CC1c1ccc(Br)cc1 (stereo unspecified),?,?,2.5µM,?,?,.
CC(C)NC[C@H](O)c1ccc(O)c(O)c1,.,.,.,.,.,.
COC(=O)C(NC(=O)C(C)Oc1ccccc1)C(C)C (stereo unspecified),.,.,.,.,.,.
SMILES,FLuc counter,Rab9 prom act,NPC1 promoter act,SMN2 splice enh,ELG1 genotox,Luc counter
CN1CCN(C(=O)/C=C/c2ccc(Cl)cc2)CC1,.,.,.,/,.,/
Cc1nn(Cc2ccc(Cl)cc2)c(C)c1NC(=O)c1noc2c1CCCCC2,.,.,.,.,.,.
CN(C)c1ccnc2sc(C(N)=O)c(N)c12,.,.,.,.,.,.
CCCOc1ccc(C(=O)CCC(=O)OCC(=O)Nc2ccc(OCC)cc2)cc1,.,.,.,/,.,/
CCCc1ccc2oc(C(=O)N3CCC[C@H]3CO)c(C)c2c1,11µM,3.2µM,6.3µM,/,?,/
O=C(OCc1ccc(COC(=O)c2ccc(O)cc2)cc1)c1ccc(O)cc1,.,.[1.84 µM],.,/,.,/
Cn1cc(-c2nnc(-c3ccccc3)o2)c2ccccc21,0.67µM,2.2µM,2.5µM,2.5µM,?,.
CC(=O)c1cccc(S(=O)(=O)NC2CCCCCC2)c1,.,.,.,.[1.84 µM],.,.
O=S(=O)(c1ccccc1)C1(S(=O)(=O)c2ccccc2)CCCC1,.,.,.,.,.,.
CCc1ccc(C(=O)COC(=O)c2nn(C)c(=O)c3ccccc23)cc1,19µM,.,.,.,.,.
Cc1ccc(C(=O)NCCn2cc(SCC(=O)Nc3nnc(C)s3)c3ccccc32)cc1,16.9µM,.,.,.,?,.
Clc1ccc(C2Nc3cccc4cccc(c34)N2)cc1Cl,24µM,.,.,/,.,/
COc1ccc(CCCn2ncc3c2nc(N)n2nc(-c4ccco4)nc32)cc1,/,/,/,/,/,.
O=C(CSc1ncn[nH]1)c1ccc2c(c1)OCCO2,?,.[1.84 µM],.,.,?,.
Cc1cccc(Nc2nc(-c3sc(C)nc3C)cs2)c1,19µM,?,?,/,?,/
Cc1cc(N2CCN(c3ccccc3)CC2)n2cc(-c3ccccc3)nc2n1,23.9µM,.,.,.,.,.
Cc1oc2cc3oc(=O)c(CC(=O)O)c(C)c3cc2c1-c1ccccc1,.,.,.,/,.,/
CCC(=O)N1CCN(c2nc(C)nc3sc(C)c(C)c23)CC1,.,.,.,.,.,.
COc1cc(/C=N/Nc2nc(Nc3ccc(C)cc3)nc(-n3nc(C)cc3C)n2)cc(OC)c1OC,?,.,.,.,.,.
O=C(COC(=O)c1ccc(CN2CCCC2=O)cc1)Nc1ccc(F)cc1,.,.,.,/,.,/
O=C(Nc1ccc(F)c(Cl)c1)C1CCCN(c2ncnc3onc(-c4ccc(F)cc4)c23)C1 (stereo unspecified),.,/,/,/,/,/
O=C(Nc1ccccn1)Nc1ccccc1[N+](=O)[O-],?,.,?,/,?,/
COc1ccc(-c2nnc(SCc3ccccc3F)o2)cc1OC,23.9µM,?,.,.,.,.
Cc1cccc(NC(=O)Nc2ccncc2)c1,16.9µM,.,.,?,.,.
O=C(COC(=O)c1ccccc1)NCCC1=CCCCC1,15.1µM,.,.,.,.,.
SMILES,FLuc counter,Rab9 prom act,NPC1 promoter act,SMN2 splice enh,ELG1 genotox,Luc counter
CC(C)c1cc(C(=O)Nc2ccc3c(c2)OCO3)no1,3.38µM,1.58µM,2.82µM,7.08µM,2.06µM,.
O=C1c2ccc(O)c(O)c2C(=O)c2c(O)ccc(O)c21,/,/,/,.,/,.
O=c1cc(-c2ccc3c(c2)OCO3)oc2ccccc12,?,3.5µM,3.2µM,13µM,9.2µM,.
Oc1ccc2ccccc2c1N=Nc1ccccn1,15µM,.,?,.,.,.
CC(=O)N1c2ccc(S(=O)(=O)NCCC(=O)NC3CCC(C)CC3)cc2CC1C (stereo unspecified),.,.,.,/,.,/
COc1ccccc1OCCCn1c(C2CC(=O)N(c3ccccc3Cl)C2)nc2ccccc21 (stereo unspecified),16.9µM,/,/,.,/,/
CC(C)C(=O)Nc1nc(-c2ccc3c(c2)CCN3C(=O)C2CC2)cs1,15µM,?,?,/,.,/
O=C(O)c1nn(-c2ccccc2)nc1-c1nn(-c2ccccc2)nc1C(=O)O,21µM,.,.,.,.,.
